# Measured values as given in PubChem BioAssay (Tox21).
# Inconclusive results are not listed. Entries that show only a call come without a potency. A number with no mark means an inactive call. Active and inactive are the calls of the source. Unless noted, the call rests on the fitted dose curve; in most records, active means well fitted curve in the direction sought with a large enough effect in the repeat runs; inconclusive means weak or mixed curves; inactive means no such curve, though single readings can be large; an effect the other way counts as inactive or inconclusive. Positions of bridges follow the written chain, without caps; N, C: chain ends. Non-standard residues stand in square brackets, D forms with d. Residues, ends and D or L forms follow the SMILES beside them. *: point of attachment. X2 = CC[C@H](C)CCCCC(=O)*; Dab = NCC[C@H](N)C(=O)O
# Key:
# [1] = qHTS assay to identify aromatase inhibitors - cell viability counter screen (AID 743084);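 further: cells stimulated with testosterone during compound exposure; nearly all actives have a fitted effect of over 55% in size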; further: potency means the concentration at half of the fitted maximal effect
# [2] = target: Aryl hydrocarbon receptor (Homo sapiens) (UniProt P35869); assay: qHTS assay to identify small molecule that activate the aryl hydrocarbon receptor (AhR) signaling pathway (AID 743085); further: nearly all actives have a fitted effect of over 15% in size; further: potency means the concentration at half of the fitted maximal effect;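 on activation: HG2L7.5c1 human HepG2 liver cells with stably integrated DRE-driven firefly reporter; series mostly up to about 70 µM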
# Sequence of Aryl hydrocarbon receptor (Homo sapiens) (P35869 whole entry, looked up): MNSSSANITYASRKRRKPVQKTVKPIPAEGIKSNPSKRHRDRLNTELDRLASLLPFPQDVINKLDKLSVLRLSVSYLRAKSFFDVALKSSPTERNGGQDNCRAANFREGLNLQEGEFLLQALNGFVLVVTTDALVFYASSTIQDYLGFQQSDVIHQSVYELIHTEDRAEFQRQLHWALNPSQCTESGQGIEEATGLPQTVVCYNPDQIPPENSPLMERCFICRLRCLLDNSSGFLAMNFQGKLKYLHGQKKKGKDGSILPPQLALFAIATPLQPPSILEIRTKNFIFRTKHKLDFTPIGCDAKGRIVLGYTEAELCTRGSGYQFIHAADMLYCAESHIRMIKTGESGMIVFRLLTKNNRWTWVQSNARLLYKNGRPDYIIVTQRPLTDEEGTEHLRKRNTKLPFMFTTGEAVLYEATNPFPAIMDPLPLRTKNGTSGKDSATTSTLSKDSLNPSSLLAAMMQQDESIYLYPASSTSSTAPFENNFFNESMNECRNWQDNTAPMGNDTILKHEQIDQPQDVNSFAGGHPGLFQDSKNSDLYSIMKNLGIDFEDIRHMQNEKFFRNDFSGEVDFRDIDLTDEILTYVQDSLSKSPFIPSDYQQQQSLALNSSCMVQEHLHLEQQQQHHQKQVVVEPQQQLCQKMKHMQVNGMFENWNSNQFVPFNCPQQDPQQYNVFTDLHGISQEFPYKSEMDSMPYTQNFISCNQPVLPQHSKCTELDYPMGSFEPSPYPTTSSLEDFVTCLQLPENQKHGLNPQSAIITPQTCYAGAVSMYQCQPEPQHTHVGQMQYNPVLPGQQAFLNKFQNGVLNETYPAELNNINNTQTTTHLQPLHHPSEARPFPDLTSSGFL
# Outline: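 Reporter assay in engineered HepG2 line HG2L7.5c1, whose plasmid carries twenty dioxin responsive elements upstream of firefly luciferase. Treatment lasted 24 h at 37C; ONE-Glo luminescence gauged induction.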
# [3] = qHTS assay to identify small molecule that activate the aryl hydrocarbon receptor (AhR) signaling pathway - cell viability counter screen (AID 743086); further: nearly all actives have a fitted effect of over 45% in size; further: potency means the concentration at half of the fitted maximal effect
# Outline: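 HepG2-AhR-luc (HG2L7.5c1) cells, 4000/well, were preincubated 5 h at 37C, exposed to compound in qHTS format for 24 hr at 37C, then given CellTiter-Fluor for 30 min; viability was read as fluorescence in the reporter wells.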
# [4] = qHTS assay to identify small molecule phospholipidosis (PLD) inducers (AID 1259344; active means well fitted curve in the direction sought with a large enough effect; an effect the other way counts as inactive or inconclusive; further: potency means the concentration at half of the fitted maximal effect)
# Outline: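 After 4 h attachment on collagen I, HepG2 cells were dosed with compound alongside LipidTOX Red, kept 24 h at 37 C, fixed, and imaged for lamellar phospholipid pits.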
# [5] = target: Nuclear receptor subfamily 1 group I member 2 (Rattus norvegicus) (UniProt Q9R1A7); assay: Rat pregnane X receptor (rPXR) activation by small molecules, qHTS assay (AID 1346983); conditions: rPXR luciferase reporter cells, One-Glo luminescence, 24 h; max activation: hits give high values; further: nearly all actives have a fitted effect of over 20% in size; further: potency means the concentration at half of the fitted maximal effect
# Sequence of Nuclear receptor subfamily 1 group I member 2 (Rattus norvegicus) (Q9R1A7 whole entry, looked up): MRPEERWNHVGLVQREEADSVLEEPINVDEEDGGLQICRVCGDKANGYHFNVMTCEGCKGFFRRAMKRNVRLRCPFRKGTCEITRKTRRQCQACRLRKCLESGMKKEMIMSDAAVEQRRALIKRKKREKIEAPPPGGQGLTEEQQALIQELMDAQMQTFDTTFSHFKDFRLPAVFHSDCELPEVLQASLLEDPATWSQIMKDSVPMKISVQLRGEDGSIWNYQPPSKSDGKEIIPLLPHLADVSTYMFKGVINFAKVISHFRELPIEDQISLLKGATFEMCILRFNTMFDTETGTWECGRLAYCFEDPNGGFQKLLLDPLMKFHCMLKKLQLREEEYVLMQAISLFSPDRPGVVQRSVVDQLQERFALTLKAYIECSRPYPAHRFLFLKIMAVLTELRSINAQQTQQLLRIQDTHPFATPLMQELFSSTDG
# Outline: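 Cell-based rPXR luciferase reporter assay, 2,000 cells per well, rested 5hr at 37 C before compound addition in DMSO, then 24 hr at 37 C. One-Glo reagent was added and luminescence read after 30 min at room temperature.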
# [6] = target: Nuclear receptor subfamily 1 group I member 2 (Homo sapiens) (UniProt O75469); assay: CYP3A4 induction through human pregnane X receptor (PXR) by small molecules, qHTS assay (AID 1346984); further: nearly all actives have a fitted effect of over 40% in size; further: potency means the concentration at half of the fitted maximal effect
# Outline: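 Quantitative HTS in DPX-2 cells, i.e. HepG2 transfected with PXR response element and CYP3A4-promoter luciferase. Compounds in DMSO incubated 24hr at 37C; then P450-Glo CYP3A4 substrate, 3uM final, 3hr; One-Glo luminescence.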
# [7] = target: Nuclear receptor subfamily 1 group I member 2 (Homo sapiens) (UniProt O75469); assay: Human pregnane X receptor (PXR) activation by small molecules, qHTS assay (AID 1346985); further: nearly all actives have a fitted effect of over 40% in size; further: potency means the concentration at half of the fitted maximal effect
# Outline: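 DPX-2 cells (HepG2 co-transfected with a PXR response element and a CYP3A4-promoter luciferase construct) were seeded at 2,000 per well, rested 5 hr at 37C, then exposed to DMSO-dissolved compounds for 24 hr. Activation was read as luciferase luminescence.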
# [8] = target: Peroxisome proliferator-activated receptor gamma (Homo sapiens) (UniProt P37231); assay: qHTS assay to identify small molecule agonists of the peroxisome proliferator-activated receptor gamma (PPARg) signaling pathway (AID 743094; active means well fitted activation curve with a large enough effect in the signal ratio in the repeat runs, not every such curve was filed as active; the % refers to the signal ratio)
# Sequence of Peroxisome proliferator-activated receptor gamma (Homo sapiens) (P37231 whole entry, looked up): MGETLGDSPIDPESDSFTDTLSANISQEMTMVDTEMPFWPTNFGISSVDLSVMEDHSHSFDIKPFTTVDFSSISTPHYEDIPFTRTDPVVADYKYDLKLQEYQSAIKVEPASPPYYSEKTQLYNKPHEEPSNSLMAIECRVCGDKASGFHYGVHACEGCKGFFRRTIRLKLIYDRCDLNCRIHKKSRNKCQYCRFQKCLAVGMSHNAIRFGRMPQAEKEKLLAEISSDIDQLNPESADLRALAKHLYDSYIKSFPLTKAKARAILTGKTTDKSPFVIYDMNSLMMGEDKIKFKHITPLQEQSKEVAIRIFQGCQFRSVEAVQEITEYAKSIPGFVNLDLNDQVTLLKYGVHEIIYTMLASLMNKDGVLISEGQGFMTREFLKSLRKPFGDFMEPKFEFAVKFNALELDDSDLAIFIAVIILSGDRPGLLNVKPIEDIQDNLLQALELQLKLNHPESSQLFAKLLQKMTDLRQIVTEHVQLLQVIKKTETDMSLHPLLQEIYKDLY
# Outline: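 Cells from the PPARg UAS-bla HEK293H line are plated and incubated 5 h at 37C. Compounds in DMSO are pinned in and left 17 h at 37C. LiveBLAzer B/G substrate is then added for 1 h at room temperature before fluorescence is measured.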
SMILES,Potency [1],Potency [2],Potency [3],Potency [4],max activation [5] [%],Potency [6],Potency [7],Potency [5],PLD induction [4],Potency [8]
CCCCC[C@H](O)/C=C/[C@H]1[C@H](O)CC(=O)[C@@H]1CCCCCCC(=O)O,inactive,inactive,inactive,inactive,-0.783,inactive,inactive,,,
O=C1N=C2SCCN2C(=O)C1Cc1ccc(Cl)cc1 (stereo unspecified),,,,inactive,-2.07,inactive,inactive,,,
COc1ccc(CC2c3cc(OC)c(OC)cc3CC[N+]2(C)CCC(=O)OCCCCCOC(=O)CC[N+]2(C)CCc3cc(OC)c(OC)cc3C2Cc2ccc(OC)c(OC)c2)cc1OC (stereo unspecified),inactive,inactive,inactive,inactive,-3.66,inactive,inactive,,,
Nc1nc2[nH]cc(CCc3ccc(C(=O)N[C@@H](CCC(=O)O)C(=O)O)cc3)c2c(=O)[nH]1,inactive,inactive,inactive,inactive,-1.09,inactive,inactive,,,
OCC(O)CO,,,,inactive,-5.18,,,,,
O=[N+]([O-])c1c(Cl)cccc1-c1c[nH]cc1Cl,,,,inactive,9.62,11.2 µM (active),14.1 µM (active),,,
CC(=O)Oc1cc(C)c(OC(C)=O)c2ccccc12,inactive,29.8 µM (active),inactive,inactive,0.757,12.6 µM (active),inactive,,,
NC(=S)N=Nc1ccc(NN=C(N)N)cc1,23.7 µM (active),11.9 µM (active),29.8 µM (active),inactive,-0.862,inactive,inactive,,,
OCC(S)CS (stereo unspecified),inactive,,,inactive,-4.08,inactive,inactive,,,
CC(C)CCC[C@@H](C)[C@H]1CC(=O)C2=C3CC[C@H]4C[C@@H](O)CC[C@]4(C)[C@H]3CC[C@@]21C,inactive,inactive,inactive,inactive,-2.36,inactive,inactive,,,
CCOC(=O)Oc1c(OC)cc(C(=O)O[C@@H]2C[C@@H]3CN4CCc5c([nH]c6cc(OC)ccc56)[C@H]4C[C@@H]3[C@H](C(=O)OC)[C@H]2OC)cc1OC,,,,inactive,-0.121,,,,,
CCN(CC)CCOc1ccccc1OC,inactive,inactive,inactive,inactive,-0.861,inactive,inactive,,,
C=CC[C@@H]1/C=C(\C)C[C@H](C)C[C@H](OC)[C@H]2O[C@@](O)(C(=O)C(=O)N3CCCC[C@H]3C(=O)O[C@H](/C(C)=C/[C@@H]3CC[C@@H](O)[C@H](OC)C3)[C@H](C)[C@@H](O)CC1=O)[C@H](C)C[C@@H]2OC,inactive,inactive,,inactive,-13.2,inactive,inactive,,,
CO/N=C(\C(=O)N[C@@H]1C(=O)N2C(C(=O)O)=CCS[C@H]12)c1csc(N)n1,inactive,inactive,inactive,inactive,-4.38,inactive,inactive,,,
CS(=O)(=O)c1ccc(C2=C(c3ccccc3)C(=O)OC2)cc1,inactive,inactive,inactive,inactive,-0.681,inactive,inactive,,,
CC[C@@]1(O)C(=O)OCc2c1cc1n(c2=O)Cc2cc3c([N+](=O)[O-])cccc3nc2-1,,,,inactive,,inactive,inactive,6.31 µM (active),,
CC1(C)S[C@@H]2[C@H](NC(=O)C3(N)CCCCC3)C(=O)N2[C@H]1C(=O)O,inactive,inactive,inactive,inactive,-4.4,inactive,inactive,,,
CC(C)=CCC/C(C)=C/C=C/C(C)=C/C=C/C(C)=C/C=C/C=C(C)/C=C/C=C(C)/C=C/C=C(\C)CCC=C(C)C,inactive,inactive,inactive,inactive,2.83,inactive,inactive,,,
N#CC(c1ccc(Cl)cc1)c1c(Cl)cc(-n2ncc(=O)[nH]c2=O)cc1Cl (stereo unspecified),inactive,inactive,inactive,inactive,12.6,inactive,inactive,,,
C[C@]12CC[C@@H]3c4ccc(OS(=O)(=O)O)cc4CC[C@H]3[C@@H]1CCC2=O,,,,,,,,,0.241% [at 7.66 µM],
Cc1cccc(Nc2ncccc2C(=O)O)c1C,inactive,29.8 µM (active),inactive,inactive,-0.253,inactive,inactive,,,
O=C(OC1C[C@@H]2CC3C[C@H](C1)N2CC3=O)c1c[nH]c2ccccc12 (stereo partly specified),inactive,,,inactive,6.05,inactive,inactive,,,
CC(O)CN(C)C (stereo unspecified),inactive,inactive,inactive,inactive,-0.0612,inactive,inactive,,,
CNC(C)[C@@H]1CC[C@@H](N)[C@@H](O[C@H]2[C@H](O)[C@@H](O[C@H]3OC[C@](C)(O)[C@H](NC)[C@H]3O)[C@H](N)C[C@@H]2N)O1 (stereo partly specified),,,,inactive,-0.0148,inactive,inactive,,,

SMILES,Potency [1],Potency [2],Potency [3],Potency [4],max activation [5] [%],Potency [6],Potency [7],Potency [5],PLD induction [4],Potency [8]
CC(C)CCCC(C)NC(C)C (stereo unspecified),inactive,inactive,inactive,inactive,-0.288,inactive,inactive,,,
Cc1ccccc1,,,,inactive,-3.48,,,,,
CCN1C(=O)NC(c2ccccc2)C1=O (stereo unspecified),inactive,inactive,inactive,inactive,7.71,inactive,inactive,,,
CCC(=O)O[C@@H]1CC(=O)O[C@H](C)C/C=C/C=C/[C@H](O)[C@H](C)C[C@H](CC=O)[C@H](O[C@@H]2O[C@H](C)[C@@H](O[C@H]3C[C@@](C)(O)[C@@H](OC(=O)CC)[C@H](C)O3)[C@H](N(C)C)[C@H]2O)[C@H]1OC,inactive,inactive,inactive,inactive,-4.74,inactive,inactive,,,
COc1ccc(C(=O)CCC(=O)O)c2ccccc12,inactive,inactive,inactive,inactive,-4.04,inactive,inactive,,,
C[C@@H]1CCC2[C@@H](C)[C@@H](O)O[C@@H]3O[C@@]4(C)CC[C@@H]1[C@@]23OO4 (stereo partly specified),,,,inactive,-10.7,inactive,inactive,,,
CC[C@@H](C(=O)O)[C@@H]1O[C@@H]([C@@H](C)[C@H](O)[C@H](C)C(=O)[C@H](CC)[C@H]2O[C@]3(C=C[C@@H](O)[C@]4(CC[C@@](C)([C@H]5CC[C@](O)(CC)[C@H](C)O5)O4)O3)[C@H](C)C[C@@H]2C)[C@@H](C)C[C@@H]1C,inactive,inactive,inactive,inactive,-17.2,inactive,inactive,,,
CC[C@]1(O)CC2CN(CCc3c([nH]c4ccccc34)[C@@](C(=O)OC)(c3cc4c(cc3OC)N(C)[C@H]3[C@@](O)(C(N)=O)[C@H](O)[C@]5(CC)C=CCN6CC[C@]43[C@@H]65)C2)C1 (stereo partly specified),,,,inactive,,,,,,
CC(=O)Nc1c(I)c(C(=O)N[C@H]2C(O)O[C@H](CO)[C@@H](O)[C@@H]2O)c(I)c(N(C)C(C)=O)c1I (stereo partly specified),inactive,inactive,inactive,inactive,-3.77,inactive,inactive,,,
[O]=[Bi][O][Bi]=[O],inactive,inactive,inactive,inactive,-2.85,inactive,inactive,,,
CC(=O)N[C@@H](C=O)[C@@H](O)[C@H](O)[C@H](O)CO,inactive,inactive,inactive,inactive,-0.914,inactive,inactive,,,
COc1ccc(C[C@H](N)C(=O)N[C@H]2[C@@H](O)[C@H](n3cnc4c(N(C)C)ncnc43)O[C@@H]2CO)cc1,9.44 µM (active),inactive,3.76 µM (active),inactive,-3.7,inactive,inactive,,,
CCOC(=O)C1=C(COCCN)NC(C)=C(C(=O)OC)C1c1ccccc1Cl (stereo unspecified),inactive,inactive,23.7 µM (active),inactive,3.61,8.91 µM (active),8.91 µM (active),,,
CCOC(=O)c1cc(-c2ccccc2)nc2ccc(C)cc12,inactive,inactive,inactive,inactive,-2.37,inactive,inactive,,,
CN[C@@H]1[C@H](O[C@H]2[C@H](O[C@H]3[C@H](O)[C@@H](O)[C@H](N=C(N)N)[C@@H](O)[C@@H]3N=C(N)N)O[C@@H](C)[C@]2(O)C=O)O[C@@H](CO)[C@H](O)[C@H]1O,inactive,inactive,inactive,inactive,-1.83,inactive,inactive,,,inactive
C[C@@](Cc1ccc(O)c(O)c1)(NN)C(=O)O,inactive,inactive,inactive,inactive,-6.63,inactive,inactive,,,inactive
CC(O)[C@@H]1NC(=O)[C@H](Cc2ccccc2)NC(=O)[C@H](C(C)O)NC(=O)[C@H](CCCCN)NC(=O)[C@H](Cc2c[nH]c3ccccc23)NC(=O)[C@H](Cc2ccccc2)NC(=O)[C@H](Cc2ccccc2)NC(=O)[C@H](CC(N)=O)NC(=O)[C@H](CCCCN)NC(=O)[C@@H](NC(=O)CNC(=O)[C@H](C)N)CSSC[C@@H](C(=O)O)NC(=O)[C@H](CO)NC1=O (stereo partly specified),inactive,inactive,inactive,inactive,-3.53,inactive,inactive,,,inactive
O=C(O)[C@H]1/C(=C/CO)O[C@@H]2CC(=O)N21,inactive,inactive,inactive,inactive,-2.31,inactive,inactive,,,inactive
CCN(CC)CCOCCOC(=O)C(CC)(CC)c1ccccc1,inactive,inactive,inactive,10 µM (active),2.25,31.6 µM (active),15.8 µM (active),,,inactive
CCCOc1cc(N)ccc1C(=O)OCCN(CC)CC,inactive,inactive,inactive,inactive,2.87,inactive,inactive,,,inactive
CN1c2c(nc(N)[nH]c2=O)NCC1CNc1ccc(C(=O)NC(CCC(=O)O)C(=O)O)cc1 (stereo unspecified),inactive,inactive,inactive,inactive,-0.71,inactive,inactive,,,inactive
CC[C@H](C)CCCCC(=O)N[C@@H](CCN)C(=O)N[C@H](C(=O)N[C@@H](CCN)C(=O)N[C@H]1CCNC(=O)[C@@H]([C@H](C)O)NC(=O)[C@H](CCN)NC(=O)[C@H](CCN)NC(=O)[C@H](CC(C)C)NC(=O)[C@@H](CC(C)C)NC(=O)[C@H](CCN)NC1=O)[C@@H](C)O (X2-[Dab]T[Dab][Dab][Dab][dL]L[Dab][Dab][dT]; lactam 4-C),inactive,inactive,inactive,inactive,-4.02,inactive,inactive,,,inactive
COC(=O)[C@@H](N)CS,inactive,inactive,inactive,inactive,0.531,inactive,inactive,,,inactive
